Measured values as given in PubChem BioAssay AID1159580 (chemical genetic matrix, 2015).
“And” between values parts separate entries of the source, which are not always exact repeats. Equal entries are not always repeated. The whole screen tested about 5,500 compounds, of which about 2,000 (36%) were called active. Another 18% or so got no clear call; they are omitted. Cut-off read from the data, not from the text of the source: active = normalized growth mostly below about 0.91 (no sharp cut-off); inconclusive = no clear call, values can overlap the other calls; inactive = mostly above about 0.92. Some of the results follow.

Assay: chemical genetic growth profiling, strain panel (AID 1159580);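 note: tested at 20 µM; growth read once vehicle control cultures reached saturation at 30 °C; 1 = growth at the plate median or of vehicle wells; lower values mean less growth of the strain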
Conditions: S. cerevisiae deletion strains, growth OD

Measured: normalized growth

CC(C)=CCCC1(C)C=Cc2c(O)c3c(c(CC=C(C)C)c2O1)OC12C(=CCCC1C(C)(C)O[C@@]2(C/C=C(\C)C(=O)O)C(=O)O)C3=O (some centres not stated)
0.501 (active) and 0.921 (inactive): locus YHR030C, strain SLT2, stronger effect = lower value
inactive: locus YAL021C, strain ccr4, stronger effect = lower value 0.996 | locus YBR021W, strain FUR4, stronger effect = lower value 1.03 | locus YBR171W, strain sec66, stronger effect = lower value 1 | locus YBR279W, strain paf1, stronger effect = lower value 0.933 | locus YCL016C, strain dcc1, stronger effect = lower value 0.92 | locus YCL069W, strain vba3, stronger effect = lower value 0.941 | locus YCR088W, strain abp1, stronger effect = lower value 0.988 | locus YDL005C, strain med2, stronger effect = lower value 1.03 | locus YDL040C, strain nat1, stronger effect = lower value 0.999 | locus YDL185W, strain tfp1, stronger effect = lower value 0.964 | locus YDR001C, strain nth1, stronger effect = lower value 0.999 | locus YDR069C, strain doa4, stronger effect = lower value 0.923 | locus YDR195W, strain ref2 1.12 | locus YDR334W, strain swr1, stronger effect = lower value 0.991 | locus YEL037C, strain rad23, stronger effect = lower value 0.987 | locus YEL061C, strain CIN8 (second series), stronger effect = lower value 0.963 | locus YER016W, strain bim1, stronger effect = lower value 0.957 | locus YER110C, stronger effect = lower value 0.953 | locus YFR010W, strain ubp6, stronger effect = lower value 0.919 | locus YGL078C, strain dbp3, stronger effect = lower value 0.998 | locus YGL167C, strain pmr1, stronger effect = lower value 0.996 | locus YGL227W, strain vid30, stronger effect = lower value 1.04 | locus YGL240W, strain doc1, stronger effect = lower value 0.989 | locus YGR252W, strain gcn5, stronger effect = lower value 0.902 | locus YHR013C, strain ard1, stronger effect = lower value 0.96 | locus YHR079C, strain IRE1 (second series), stronger effect = lower value 0.979 | locus YHR079C, strain IRE1, stronger effect = lower value 0.94 | locus YHR094C, strain hxt1, stronger effect = lower value 0.973 | locus YHR200W, strain rpn10, stronger effect = lower value 0.952 | locus YIL073C, strain SPO22, stronger effect = lower value 0.873 | locus YIL125W, strain kgd1, stronger effect = lower value 0.961 | locus YIR030C, strain dcg1, stronger effect = lower value 0.942 | locus YJL092W, strain hpr5, stronger effect = lower value 0.949 | locus YJL115W, strain asf1, stronger effect = lower value 1.04 | locus YJL129C, strain trk1, stronger effect = lower value 0.973 | locus YJL134W, strain LCB3, stronger effect = lower value 0.929 | locus YJL154C, strain vps35, stronger effect = lower value 1.01 | locus YJL168C, strain set2, stronger effect = lower value 0.971 | locus YJR066W, strain TOR1, stronger effect = lower value 0.909 | locus YKL009W, strain mrt4, stronger effect = lower value 1.11 | locus YKL068W, stronger effect = lower value 0.981 | locus YKL085W, strain MDH1 (second series), stronger effect = lower value 0.968 | locus YKL085W, strain MDH1, stronger effect = lower value 0.968 | locus YKR026C, strain gcn3, stronger effect = lower value 1 | locus YKR091W, strain srl3, stronger effect = lower value 0.998 | locus YLL001W, strain dnm1, stronger effect = lower value 0.932 | locus YLL026W, stronger effect = lower value 0.985 | locus YLL041C, strain sdh2, stronger effect = lower value 0.992 | locus YLR102C, strain apc9, stronger effect = lower value 0.988 | locus YLR113W, strain HOG1, stronger effect = lower value 0.882 | locus YLR258W, strain gsy2, stronger effect = lower value 0.924 | locus YLR357W, strain rsc2, stronger effect = lower value 1.01 | locus YLR370C, strain arc18, stronger effect = lower value 0.988 | locus YLR384C, strain iki3, stronger effect = lower value 1.02 | locus YML120C, strain ndi1, stronger effect = lower value 0.964 | locus YML124C, strain tub3, stronger effect = lower value 0.948 | locus YMR078C, strain ctf18, stronger effect = lower value 0.973 | locus YMR129W, stronger effect = lower value 0.935 | locus YMR263W, strain SAP30, stronger effect = lower value 0.936 | locus YNL067W, strain RPL9B, stronger effect = lower value 0.917 | locus YNL183C, strain NPR1, stronger effect = lower value 0.895 | locus YNL248C, strain rpa49, stronger effect = lower value 0.935 | locus YNL250W, strain rad50, stronger effect = lower value 0.956 | locus YNL271C, strain bni1, stronger effect = lower value 0.947 | locus YNL298W, strain CLA4, stronger effect = lower value 0.963 | locus YNL322C, strain KRE1 (second series), stronger effect = lower value 1.04 | locus YNR049C, strain mso1, stronger effect = lower value 0.986 | locus YOL012C, strain htz1 0.267 | locus YOR001W, strain rrp6, stronger effect = lower value 0.901 | locus YOR070C, strain gyp1, stronger effect = lower value 0.931 | locus YOR080W, strain dia2, stronger effect = lower value 1.03 | locus YOR083W, strain WHI5, stronger effect = lower value 0.909 | locus YOR136W, strain idh2, stronger effect = lower value 0.94 | locus YOR231W, strain MKK1, stronger effect = lower value 0.942 | locus YOR265W, strain rbl2, stronger effect = lower value 0.945 | locus YOR290C, strain snf2, stronger effect = lower value 0.944 | locus YOR316C, strain cot1, stronger effect = lower value 0.979 | locus YPL078C, strain atp4, stronger effect = lower value 0.897 | locus YPL106C, strain sse1, stronger effect = lower value 0.993 | locus YPL240C, strain hsp82, stronger effect = lower value 0.955 | locus YPL256C, strain CLN2, stronger effect = lower value 0.893 | locus YPR119W, strain clb2, stronger effect = lower value 0.956 | locus YPR141C, strain kar3, stronger effect = lower value 0.962 | locus YPR167C, strain met16, stronger effect = lower value 0.939
0.263 (active) and 0.923 (inactive): locus YJL095W, strain BCK1, stronger effect = lower value
active: locus YAL026C, strain drs2, stronger effect = lower value 0.813 | locus YAL030W, strain snc1, stronger effect = lower value 0.915 | locus YBL061C, strain skt5, stronger effect = lower value 0.918 | locus YBR009C, strain hhf1, stronger effect = lower value 0.86 | locus YBR023C, strain chs3, stronger effect = lower value 0.844 | locus YBR229C, strain ROT2, stronger effect = lower value 0.903 | locus YBR231C, strain swc5, stronger effect = lower value 0.861 | locus YCL011C, strain gbp2, stronger effect = lower value 0.887 | locus YCL029C, strain bik1, stronger effect = lower value 0.907 | locus YDL035C, strain GPR1, stronger effect = lower value 0.782 | locus YDL074C, strain BRE1, stronger effect = lower value 0.685 | locus YDL101C, strain DUN1, stronger effect = lower value 0.834 | locus YDL192W, strain arf1, stronger effect = lower value 0.766 | locus YDR101C, strain arx1, stronger effect = lower value 0.869 | locus YDR137W, strain rgp1, stronger effect = lower value 0.498 | locus YDR159W, strain sac3, stronger effect = lower value 0.694 | locus YDR162C, strain NBP2, stronger effect = lower value 0.377 | locus YDR297W, strain sur2, stronger effect = lower value 0.861 | locus YDR318W, strain mcm21, stronger effect = lower value 0.81 | locus YDR335W, strain msn5, stronger effect = lower value 0.881 | locus YDR388W, stronger effect = lower value 0.884 | locus YDR392W, strain spt3, stronger effect = lower value 0.283 | locus YDR502C, strain sam2, stronger effect = lower value 0.864 | locus YEL003W, strain gim4, stronger effect = lower value 0.907 | locus YEL061C, strain CIN8, stronger effect = lower value 0.89 | locus YER015W, strain faa2, stronger effect = lower value 0.84 | locus YER111C, strain swi4, stronger effect = lower value 0.91 | locus YER155C, strain BEM2 (second series), stronger effect = lower value 0.546 | locus YER155C, strain BEM2, stronger effect = lower value 0.879 | locus YER167W, strain BCK2, stronger effect = lower value 0.807 | locus YGL086W, strain mad1, stronger effect = lower value 0.851 | locus YGL173C, strain kem1, stronger effect = lower value 0.701 | locus YGL248W, strain PDE1, stronger effect = lower value 0.792 | locus YGL253W, strain hxk2, stronger effect = lower value 0.85 | locus YGR078C, strain PAC10, stronger effect = lower value 0.753 | locus YGR135W, strain pre9, stronger effect = lower value 0.863 | locus YHR027C, strain rpn1, stronger effect = lower value 0.814 | locus YHR129C, strain ARP1, stronger effect = lower value 0.808 | locus YHR142W, strain chs7, stronger effect = lower value 0.702 | locus YIL066C, strain RNR3, stronger effect = lower value 0.804 | locus YJL095W, strain BCK1 (second series), stronger effect = lower value 0.609 | locus YJL164C, strain tpk1, stronger effect = lower value 0.86 | locus YJL166W, strain qcr8, stronger effect = lower value 0.851 | locus YJL187C, strain SWE1 (second series), stronger effect = lower value 0.789 | locus YJR043C, strain POL32, stronger effect = lower value 0.822 | locus YKL160W, strain elf1, stronger effect = lower value 0.896 | locus YKR001C, strain vps1, stronger effect = lower value 0.739 | locus YLR027C, strain aat2, stronger effect = lower value 0.911 | locus YLR039C, strain RIC1, stronger effect = lower value 0.366 | locus YLR058C, strain SHM2, stronger effect = lower value 0.803 | locus YLR221C, strain rsa3, stronger effect = lower value 0.823 | locus YLR262C, strain YPT6 (second series), stronger effect = lower value 0.402 | locus YLR268W, strain sec22, stronger effect = lower value 0.772 | locus YLR320W, strain mms22, stronger effect = lower value 0.646 | locus YLR330W, strain CHS5, stronger effect = lower value 0.845 | locus YLR342W, strain FKS1 (second series), stronger effect = lower value 0.77 | locus YLR342W, strain FKS1, stronger effect = lower value 0.818 | locus YLR371W, strain rom2, stronger effect = lower value 0.738 | locus YLR418C, strain cdc73, stronger effect = lower value 0.509 | locus YML016C, strain PPZ1, stronger effect = lower value 0.907 | locus YML032C, strain rad52, stronger effect = lower value 0.828 | locus YMR058W, strain fet3, stronger effect = lower value 0.258 | locus YMR125W, strain sto1, stronger effect = lower value 0.848 | locus YMR205C, strain PFK2, stronger effect = lower value 0.812 | locus YMR223W, strain ubp8, stronger effect = lower value 0.825 | locus YMR231W, strain pep5, stronger effect = lower value 0.762 | locus YMR307W, strain GAS1, stronger effect = lower value 0.317 | locus YNL071W, strain lat1, stronger effect = lower value 0.463 | locus YNL128W, strain TEP1, stronger effect = lower value 0.797 | locus YNL153C, strain GIM3, stronger effect = lower value 0.847 | locus YNL209W, strain ssb2, stronger effect = lower value 0.783 | locus YNL233W, strain BNI4, stronger effect = lower value 0.823 | locus YNL307C, strain MCK1, stronger effect = lower value 0.437 | locus YNL322C, strain KRE1, stronger effect = lower value 0.923 | locus YNR052C, strain pop2, stronger effect = lower value 0.846 | locus YOL147C, strain pex11, stronger effect = lower value 0.867 | locus YOR061W, strain CKA2, stronger effect = lower value 0.831 | locus YOR069W, strain VPS5, stronger effect = lower value 0.847 | locus YOR106W, strain vam3, stronger effect = lower value 0.697 | locus YOR144C, strain elg1, stronger effect = lower value 0.888 | locus YOR184W, strain ser1, stronger effect = lower value 0.632 | locus YOR270C, strain vph1, stronger effect = lower value 0.517 | locus YPL051W, strain arl3, stronger effect = lower value 0.664 | locus YPL055C, strain LGE1, stronger effect = lower value 0.734 | locus YPR163C, strain tif3, stronger effect = lower value 0.524 | strain wtn01, stronger effect = lower value 0.817
